Measurements reported in the supplement of paper PMC11417369.
The full ranking holds about 25,000 sequences; the median of “ln(normalized median fluorescence intensity)” is about 9.3, and the highest 2% start at about 10. The sample as a whole holds a higher share of the highest values than the screen did.

System: PF3D7_0420300 AP2 domain 1 (GST-tagged)
Experiment: gcPBM binding intensity (ln(normalized median fluorescence intensity)); higher = stronger DNA binding
How it was run: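 Alexa488 anti-GST antibody, scanned at 488 nm, detected GST-tagged P. falciparum DNA-binding domains that had been expressed in E. coli and incubated for 1 h on an Agilent 4 × 180k array. The array carried primer-extended double-stranded 36-bp intergenic genomic probes and negative controls. Binding intensity is the highest Masliner-normalised natural-log median intensity across replicate spots of either orientation of each probe.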

Sequence	gcPBM binding intensity (ln)
ACAAAAAAAAAAAAAATACACACACATAAAAAAAAA [TGCATGCA_negctrl_site333]	9.72
TATTAATTATATTTATGTACATAATCATATTATTAT [XGTACX_site7938]	9.37
ATTATTAAGTTTCACAAGAACATTGTTAACAATTTT [CACACA_negctrl_site1128]	9
TTTTTATAACAGCTTAGTACATATAAGAATTCTTGC [XGTACX_site5890]	8.9
ATTCTAAATATCAGTGCACACATTTCTACGCAAAGT [CACACA_site474]	9.36
TATATTTATTATAATTGTACATAAAATAAACTAAGA [XGTACX_site4318]	9.19
TACATAAATTAAAACACACACACACTAATAAAAAAA [CACACA_site8712]	10.1
GGAATAATATAAAACACACACATAAATATAAATATA [CACACA_site3376]	9.9
TATAGTGATATATACACACACTTGTCTTGTAAAAAT [CACACA_site6594]	9.53
CATATAAGACAAAAGGTGCAATTTTAATGCTTTTAT [GTGCAC_site9432]	9.31
AAAAAAAAAAAAAACACACACACACCCATACCCATA [CACACA_site5577]	10.1
AATGTACCCACACCCACACACAAACAAATATATATA [CACACA_site2751]	9.85
CATATACACCAACACACACACACACCCACAAAAAAA [CACACA_site496]	10.2
TACATAAATTAATAGTCACACACGTATTTTTTATAT [CACACA_site8806]	9.45
TATACACATAGACACACACACATACACGCACATACA [CACACA_site6908]	10.1
TATATATATGTATATGTGCACAGTTTTCTTATTAAA [GTGCAC_site9990]	9.24
TATATAAATAGACACACACACACCTTATAATTACTA [CACACA_site7828]	10
TAATGATTATATGACTGTACATTTGTAGGTATAATT [XGTACX_site3373]	9.18
AATATATAAACATATACACACAAAAACATATATATA [CACACA_site4855]	10
AACATAAAAAAAATATGTACATATATAATATATATA [XGTACX_site3764]	9.29
TTTATACTTGTAAATGCACACATAAGATGCGACTAA [CACACA_site8662]	9.18

Sequence	gcPBM binding intensity (ln)
TATATACGCATGCGCACACACAAGTGGGAAATTTGG [CACACA_site1785]	9.52
AACATTATAAGACACACACACACATATATAAATATA [CACACA_site6622]	10.3
TACGTATGCCTGTGATGTACATATATATATACATAC [XGTACX_site4728]	9.36
AAATAAAACAAACACACACACACATACACAAAAAAA [CACACA_site3849]	10.2
ACACGCACATATATATAAATATATATATATATAAAT [CACACA_negctrl_site1781]	9.21
AGAAAGGATATTATATGTACATATCTTTGTATTTTT [XGTACX_site5040]	9.36
TATGTATAATTATTTTGTACTTATTAAATTTTTTTT [XGTACX_site5413]	9.18
AGAAGCATACATCAAGCACACACACCCACACCCACA [CACACA_site8014]	9.99
AAAAAAATAAAACACACACACAAAAAAATAAAAATA [CACACA_site465]	10.2
ATTAAATAAACCATTACACACTTTTATGTTTTGAAA [CACACA_site1143]	9.3
AAAAAACAAAAACACACACACACATATATATATATA [CACACA_site3654]	10.2
ATAATTACAAAATAAACACACATATAGATTTATATG [CACACA_site6343]	9.6
AAAAGAGAAATGGGCACACACACACCCATTATATAT [CACACA_site1530]	9.88
TATACGCATATATACACACACATATATATATATATA [CACACA_site3416]	9.66
ATAAGAAAAAAGAACTGTACTAATAAAATATAAAAA [XGTACX_site3715]	9.3
ATGGACAAAAAATATATACACACGAGGAAACCAACA [CACACA_site3726]	10.1
AATAAAGCAATAAATACACACATATATATATATATA [CACACA_site2934]	9.31
TGTGTAAGATCTTGGATGATGATAAGAATCTACTAG [CACACA_negctrl_site1167]	9.11
AAAAAAAAAAGACACACACACATATAAATATAAATA [CACACA_site6899]	10.2
TATATACACATATATACACACACATATATATATATA [CACACA_site9127]	9.79
ATGTTGTACAAACACACACACAAAAAAAAAATAAAA [CACACA_site2406]	9.89

Sequence	gcPBM binding intensity (ln)
ATGGGACATATATATACACACATATATATATATATA [CACACA_site1202]	9.46
TTAACAAAGAAACACACACACACACCCAAAAAAAAA [CACACA_site516]	10.2
TTTTTCTGTTCTTTTTGTACTTAAATATATTTATTT [XGTACX_site5658]	9.57
ATAAAGAAAATATGGAGTACATTTATATCCAATATA [XGTACX_site3085]	9.17
AATTTTATATATATATGTACATATTTATATGCTTAT [XGTACX_site8180]	9.4
TGCAACAAAATAAACACACACACACCCCCACAAAAA [CACACA_site3388]	10.3
CACTAAAAGAAACACACACACACACCCATATATATA [CACACA_site4151]	10.2
CGTGAATATATGATATGTACTTATAAAAATTTGTGC [XGTACX_site5480]	9.26
ATCAGTCGGCAGGACAGTACACAGTAGCCAGAAAAT [XGTACX_site2550]	9.49
CAGACGCACGTATTTGCACACATTGCCACGTAATTA [CACACA_site3349]	9.42
ATTAATATATTATCATGTACACAAAAATAATTTTAT [XGTACX_site7257]	9.13
CATACTGTTATAAAATGTACGCATATACACACACAT [XGTACX_site7256]	9.89
TATATACCTATATACACACACATATATTATAGATAT [CACACA_site6266]	9.82
GCCATTGTACCATCCACACACATATAAATATGTATA [CACACA_site7303]	9.85
CATATATAAATATATACACACATACATACATACATA [CACACA_site5988]	9.67
TGGATGTTAATATAGTGTACATTTATAAGTCAGTAT [XGTACX_site2949]	9.45
TGAAAAAAGAAAAATACACACATATAATATAATATA [CACACA_site2255]	9.7
ACCTATTTCAAACACACACACACACCCACAAACATA [CACACA_site977]	10.4
ATTTTTATACGTTTTTTTTTTTTTTTTTTTTATTTA [CACACA_negctrl_site1142]	9.62
TCTCATAGTAAACACACACACACACCCACATATATA [CACACA_site5034]	10.3
